Experimental data taken from PubChem BioAssay (NCATS).
Inconclusive results are not listed. Active and inactive are the calls of the source. The call rests on the fitted dose curve; in most records, active means well fitted curve in the direction sought with a large enough effect; inconclusive means small, poorly fitted or top-dose-only effect, or another doubt; inactive means no such curve, though single readings can be large; an effect the other way counts as inactive or inconclusive.

Experiments:
[1] = molecular target: Rap guanine nucleotide exchange factor 3 (Homo sapiens) (UniProt O95398); assay: Confirmatory qHTS for agonist of cAMP-regulated guanine nucleotide exchange factor 3 (EPAC1) (AID 1645881);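 further: EPAC1 catalysed release of BODIPY-GDP from Rap1B seen as fluorescence loss; 100% = effect of cAMP agonist control; nearly all actives have a fitted effect of over 75% in size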
[2] = molecular target: Rap guanine nucleotide exchange factor 4 (Homo sapiens) (UniProt Q8WZA2); assay: Confirmatory qHTS for agonist of cAMP-regulated guanine nucleotide exchange factor 4 (EPAC2) (AID 1645884);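 further: nucleotide exchange releases bodipy-GDP from Rap1 and this lowers its fluorescence; on the % scale 0 is the no-effect control and ±100 the full control effect; nearly all actives have a fitted effect of over 65% in size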
[3] = molecular target: Rap guanine nucleotide exchange factor 4 (Homo sapiens) (UniProt Q8WZA2); assay: Confirmatory qHTS for antagonist of cAMP-regulated guanine nucleotide exchange factor 4 (EPAC2) (AID 1645885); further: on the % scale 0 is the no-effect control and ±100 the full control effect; nearly all actives have a fitted effect of over 25% in size
[4] = molecular target: Rap guanine nucleotide exchange factor 3 (Homo sapiens) (UniProt O95398); assay: Counterscreen qHTS for antagonist of cAMP-regulated guanine nucleotide exchange factor 3 (EPAC1) (AID 1645888);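 further: fluorescence loss as bound BODIPY-GDP is released from Rap1B; % of control where 0% means no effect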
Procedure, shortened: (§1)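 Rap1B–BODIPY-GDP (250 nM) with 50 uM GDP; compounds pin-transferred to 9.74 nM–152 uM final (activator) or from 7.32 nM upwards (inhibitor). Fluorescence Ex/Em 480/540 nm read at 5 and 30 min, then after adding cAMP or buffer, at room temperature.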

[5] = molecular target: Rap guanine nucleotide exchange factor 3 (Homo sapiens) (UniProt O95398); assay: Counterscreen qHTS for agonist of cAMP-regulated guanine nucleotide exchange factor 3 (EPAC1) (AID 1645889); further: % of control where 0% means no effect; nearly all actives have a fitted effect of over 40% in size
Procedure, shortened: as §1

Sequence of Rap guanine nucleotide exchange factor 4 (Homo sapiens) (Q8WZA2 whole entry, looked up): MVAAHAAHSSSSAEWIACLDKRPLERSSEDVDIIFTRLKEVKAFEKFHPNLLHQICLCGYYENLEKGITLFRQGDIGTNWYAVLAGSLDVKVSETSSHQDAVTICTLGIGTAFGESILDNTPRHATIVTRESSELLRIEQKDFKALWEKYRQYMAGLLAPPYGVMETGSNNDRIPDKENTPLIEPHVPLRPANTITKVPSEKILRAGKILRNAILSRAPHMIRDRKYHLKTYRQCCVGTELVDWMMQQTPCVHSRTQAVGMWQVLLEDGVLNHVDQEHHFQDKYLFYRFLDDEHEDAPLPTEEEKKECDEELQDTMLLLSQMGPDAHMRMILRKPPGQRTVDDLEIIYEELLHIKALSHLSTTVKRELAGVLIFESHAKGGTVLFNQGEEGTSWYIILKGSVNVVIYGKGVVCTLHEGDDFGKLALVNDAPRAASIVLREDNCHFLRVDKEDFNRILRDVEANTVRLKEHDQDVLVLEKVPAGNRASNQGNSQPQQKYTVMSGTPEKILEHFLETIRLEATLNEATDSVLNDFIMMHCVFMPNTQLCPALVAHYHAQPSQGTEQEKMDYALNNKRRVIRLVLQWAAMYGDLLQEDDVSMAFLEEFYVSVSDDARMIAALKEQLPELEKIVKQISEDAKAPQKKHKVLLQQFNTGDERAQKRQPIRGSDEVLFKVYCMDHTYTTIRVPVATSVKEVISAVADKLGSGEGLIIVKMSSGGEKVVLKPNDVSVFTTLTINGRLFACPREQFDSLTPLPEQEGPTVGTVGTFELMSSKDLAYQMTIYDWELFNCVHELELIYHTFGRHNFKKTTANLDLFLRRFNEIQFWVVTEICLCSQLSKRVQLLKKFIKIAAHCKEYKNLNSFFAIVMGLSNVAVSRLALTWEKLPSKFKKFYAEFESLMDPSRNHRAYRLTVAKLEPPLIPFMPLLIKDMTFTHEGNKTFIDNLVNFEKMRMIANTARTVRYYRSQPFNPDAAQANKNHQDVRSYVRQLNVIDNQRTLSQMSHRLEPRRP
Sequence of Rap guanine nucleotide exchange factor 3 (Homo sapiens) (O95398 whole entry, looked up): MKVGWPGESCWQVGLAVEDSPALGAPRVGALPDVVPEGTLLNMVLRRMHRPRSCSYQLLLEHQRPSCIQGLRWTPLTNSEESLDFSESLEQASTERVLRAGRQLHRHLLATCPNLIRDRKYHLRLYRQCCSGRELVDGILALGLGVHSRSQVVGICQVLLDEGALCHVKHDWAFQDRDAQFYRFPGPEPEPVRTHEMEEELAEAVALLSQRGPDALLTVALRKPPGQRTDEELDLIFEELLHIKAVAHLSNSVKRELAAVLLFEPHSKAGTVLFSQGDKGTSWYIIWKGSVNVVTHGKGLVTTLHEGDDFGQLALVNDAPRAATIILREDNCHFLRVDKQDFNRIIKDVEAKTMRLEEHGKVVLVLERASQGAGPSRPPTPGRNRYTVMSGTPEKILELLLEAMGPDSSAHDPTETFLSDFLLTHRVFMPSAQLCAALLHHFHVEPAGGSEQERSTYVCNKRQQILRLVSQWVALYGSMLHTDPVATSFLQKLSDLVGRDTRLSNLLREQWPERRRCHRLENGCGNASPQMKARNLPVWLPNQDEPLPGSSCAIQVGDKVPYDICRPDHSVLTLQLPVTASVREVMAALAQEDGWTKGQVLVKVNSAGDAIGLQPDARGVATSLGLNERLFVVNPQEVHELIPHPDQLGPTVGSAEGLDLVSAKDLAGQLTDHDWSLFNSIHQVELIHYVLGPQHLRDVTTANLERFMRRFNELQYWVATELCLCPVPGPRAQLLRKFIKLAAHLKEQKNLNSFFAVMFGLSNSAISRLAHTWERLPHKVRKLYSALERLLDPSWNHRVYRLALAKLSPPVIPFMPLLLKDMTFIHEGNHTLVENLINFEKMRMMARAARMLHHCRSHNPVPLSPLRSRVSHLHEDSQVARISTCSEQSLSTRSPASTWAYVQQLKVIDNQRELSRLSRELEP

COc1ccc(C2=NN(c3ccccc3)C(c3cn(CCC(=O)O)nc3-c3ccccc3)C2)cc1 (stereo not given)
inactive: Potency [1] | Potency [2] | Potency [3] | Potency [4] | Potency [5]

CC1(C)C=Cc2cc(-c3coc4cc(O)cc(O)c4c3=O)cc(O)c2O1
inactive: Potency [1] | Potency [2] | Potency [3] | Potency [4] | Potency [5]

CCc1cccc(NC(=O)COC(=O)/C=C/c2cccs2)c1
inactive: Potency [1] | Potency [2] | Potency [3] | Potency [4] | Potency [5]

CCCC(=O)OCCNc1cc(SCc2ccco2)c2nonc2c1[N+](=O)[O-]
inactive: Potency [1] | activation [2] 4.83% [at 17.1 µM, percent relative to cAMP agonist control] | Potency [3] | activity change, negative = inhibition [4] 14.3% [at 30.8 µM] | activation [5] 26.5% [at 30.8 µM]

Cc1nnc2ccc(-c3ccc(NC(=O)Cc4cccs4)cc3)nn12
inactive: Potency [1] | activation [2] -1.11% [at 17.1 µM, percent relative to cAMP agonist control] | Potency [3] | activity change, negative = inhibition [4] -8.86% [at 30.8 µM] | activation [5] 9.02% [at 30.8 µM]

O=c1[nH]n2c(=O)c3c([nH]c2c1N=Nc1cccc(Cl)c1)CCCC3
inactive: Potency [1] | activation [2] -16.2% [at 17.1 µM, percent relative to cAMP agonist control] | Potency [3] | activity change, negative = inhibition [4] -25.4% [at 30.8 µM] | activation [5] -2.93% [at 30.8 µM]

COC(=O)c1ccc2nc(-c3ccc(OC)c(OC)c3)c(Cc3ccccc3)n2c1
inactive: Potency [1] | Potency [2] | Potency [3] | Potency [4] | Potency [5]

CCCCC(CC)C(=O)Nc1ccc(Nc2ccccc2)cc1 (stereo not given)
inactive: Potency [1] | Potency [2] | Potency [3] | Potency [4] | Potency [5]

CNC(=S)N1CCc2cc(OC)c(OC)cc2C1COc1ccc(F)cc1 (stereo not given)
inactive: Potency [1] | activation [2] 0% [at 17.1 µM, percent relative to cAMP agonist control] | Potency [3] | activity change, negative = inhibition [4] -1.54% [at 30.8 µM] | activation [5] 46.8% [at 30.8 µM]

COc1ccc(O)c(/C=N/NC(=O)c2ccc(N3CCCC3=O)cc2)c1
inactive: Potency [1] | Potency [2] | Potency [3] | Potency [4] | Potency [5]

CC1(C)[C@@H](O)CC[C@]2(C)C3C(O)C=C4[C@H]5C[C@@](C)(CO)CC[C@]5(C)CC[C@]4(C)[C@]3(C)CC[C@@H]12 (stereo not given in full)
inactive: Potency [1] | activation [2] -6.54% [at 17.1 µM, percent relative to cAMP agonist control] | Potency [3] | activity change, negative = inhibition [4] -3.14% [at 30.8 µM] | activation [5] -1.49% [at 30.8 µM]

O=C(O)c1ccccc1NS(=O)(=O)c1ccc(NN=Cc2ccccc2F)c([N+](=O)[O-])c1
inactive: Potency [1] | activation [2] 4.76% [at 17.1 µM, percent relative to cAMP agonist control] | Potency [3] | activity change, negative = inhibition [4] -10.7% [at 30.8 µM] | activation [5] 23.2% [at 30.8 µM]

CCOC(=O)Cc1nn(Cc2ccc(Cl)cc2)c(=O)c2ccccc12
inactive: Potency [1] | Potency [2] | Potency [3] | Potency [4] | Potency [5]

COc1cc(Cl)cc(/C=N\NC(=O)c2ccc3c(c2)OCO3)c1O
inactive: Potency [1] | Potency [2] | Potency [3] | Potency [4] | Potency [5]

CCCCNC(=O)COC(=O)c1c2c(nc3ccccc13)CCC2
inactive: Potency [1] | Potency [2] | Potency [3] | Potency [4] | Potency [5]

Cc1nn(-c2ccccc2)c(Cl)c1/C=C1\SC(=S)N(CCCCCC(=O)O)C1=O
inactive: Potency [1] | activation [2] -0.0903% [at 17.1 µM, percent relative to cAMP agonist control] | Potency [3] | activity change, negative = inhibition [4] -15.3% [at 30.8 µM] | activation [5] 22.3% [at 30.8 µM]

CCCCN1CC(c2nc3ccccc3n2CCCCOc2cc(C)cc(C)c2)CC1=O (stereo not given)
inactive: Potency [1] | Potency [2] | Potency [3] | Potency [4] | Potency [5]

Brc1ccc(/C=N/Nc2nc3ccccc3o2)cc1
inactive: Potency [1] | Potency [2] | Potency [3] | Potency [4] | Potency [5]

CC(Oc1ccc(Cl)cc1)C(=O)Nc1sccc1C(N)=O (stereo not given)
inactive: Potency [1] | activation [2] 0.0366% [at 17.1 µM, percent relative to cAMP agonist control] | Potency [3] | activity change, negative = inhibition [4] -14.6% [at 30.8 µM] | activation [5] 24.1% [at 30.8 µM]

CCCCN(Cc1ccccc1)C(=O)c1oc(=O)c2ccccc2c1-c1ccc(C)cc1
inactive: Potency [1] | Potency [2] | Potency [3] | Potency [4] | Potency [5]

Cc1cc(N2CCN(c3cccc(C(F)(F)F)c3)CC2)n2nc(-c3ccccc3C)nc2n1
inactive: Potency [1] | Potency [2] | Potency [3] | Potency [4] | Potency [5]

CCc1cc(C(=O)N=Nc2c(O)[nH]c3ccc([N+](=O)[O-])cc23)c2ccccc2n1
inactive: Potency [1] | Potency [2] | Potency [3] | Potency [4] | Potency [5]
